# Measured values as given in the supplement of paper PMC10849652.
# Of roughly 7,900 targets only a part is listed; those with a hit were picked by preference. About 0.6% of all pairs of compound and target were hits. A number with no mark means an inactive call.
# Assays:
# Experiment in all cases: log2 fold change, soluble protein after heating vs DMSO (PISA); higher = thermal stabilisation; K562 cells, 10 uM, 30 min; active = over 0.2 and 3.5 SD of the protein, either way, in both replicates (recomputed)
# erlotinib = compound: C#Cc1cccc(Nc2ncnc3cc(OCCOC)c(OCCOC)cc23)c1 [erlotinib]
# In short: (§1)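 K562 cells at 2×10^6 cells/mL were treated for 30 min with 10 μM compound, and aliquots were heated for 3 min over 48°C-58°C before pooling. Extraction used PBS with 0.5% NP-40 at 4°C, and soluble protein was the supernatant after 21,000xg for 90 min, measured by TMTpro 16plex LC-MS/MS with channel sums equalised. Thermal stability values, relative to control samples and from duplicates, are log2 fold changes.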
# [1] = compound: C/C(=N\NC(=O)C1=CC(=CC=C1)S(=O)(=O)N2CCOCC2)/C3=C(C=CC(=C3)Cl)O
# In short: as §1
# [2] = compound: C1=CC(=C(C=C1Cl)C2=NC3=NC=CN=C3C(=N2)NC4=CC=NC=C4)F
# In short: as §1
# [3] = compound: C1=CC(=CC=C1C2=NC3=C(N2)C=C(C=C3)C(=O)N)OC4=CC=C(C=C4)Cl
# In short: as §1
# [4] = compound: C1=CC2=C(C=CC(=C2)/C=C\3/C(=O)NC(=NCC4=CC=CS4)S3)N=C1
# In short: as §1
# [5] = compound: C1=CC2=NC=CN=C2C=C1/C=C/3\C(=O)NC(=O)S3
# In short: as §1
# [6] = compound: C1=CC=C(C=C1)C2=NC(=C(N2)C3=CC=NC=C3)C4=CC(=C(C=C4)Cl)O
# In short: as §1
# [7] = compound: C1=CC=C2C(=C1)C3=NNC4=CC=CC(=C43)C2=O
# In short: as §1
# [8] = compound: C1CCN(C1)C(=O)NC2=CC=CC(=C2)NC3=NC=C(C(=N3)NCCC4=CN=CN4)Br
# In short: as §1
# [9] = compound: C1CN(CCC1(CC2=CC=C(C=C2)Cl)N)C3=NC=NC4=C3C=CN4
# In short: as §1
# Chain of UniProt Q8TBZ6 (Q8TBZ6 whole entry, looked up): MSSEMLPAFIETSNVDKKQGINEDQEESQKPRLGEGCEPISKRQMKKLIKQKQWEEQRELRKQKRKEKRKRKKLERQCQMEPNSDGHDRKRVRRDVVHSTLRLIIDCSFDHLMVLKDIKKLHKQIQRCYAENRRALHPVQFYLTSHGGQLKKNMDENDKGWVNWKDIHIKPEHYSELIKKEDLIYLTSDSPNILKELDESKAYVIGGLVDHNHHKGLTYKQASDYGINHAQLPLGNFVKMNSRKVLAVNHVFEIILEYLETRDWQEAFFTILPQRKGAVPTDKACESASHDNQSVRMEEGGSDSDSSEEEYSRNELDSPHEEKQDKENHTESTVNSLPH
# Chain of UniProt A6NHL2 (A6NHL2 whole entry, looked up): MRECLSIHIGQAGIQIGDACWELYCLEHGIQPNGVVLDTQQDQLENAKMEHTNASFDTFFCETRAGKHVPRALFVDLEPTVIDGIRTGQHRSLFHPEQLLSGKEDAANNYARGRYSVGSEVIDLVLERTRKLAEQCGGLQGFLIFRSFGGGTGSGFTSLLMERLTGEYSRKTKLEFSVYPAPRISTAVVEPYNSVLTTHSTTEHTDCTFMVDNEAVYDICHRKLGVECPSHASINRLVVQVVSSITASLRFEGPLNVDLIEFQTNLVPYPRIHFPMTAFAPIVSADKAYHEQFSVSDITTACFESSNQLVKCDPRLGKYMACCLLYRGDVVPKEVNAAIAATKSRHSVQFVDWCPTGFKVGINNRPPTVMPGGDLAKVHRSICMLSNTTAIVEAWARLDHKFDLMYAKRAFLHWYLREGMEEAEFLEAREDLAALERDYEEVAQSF
# Chain of UniProt A0JNW5 (A0JNW5 whole entry, looked up): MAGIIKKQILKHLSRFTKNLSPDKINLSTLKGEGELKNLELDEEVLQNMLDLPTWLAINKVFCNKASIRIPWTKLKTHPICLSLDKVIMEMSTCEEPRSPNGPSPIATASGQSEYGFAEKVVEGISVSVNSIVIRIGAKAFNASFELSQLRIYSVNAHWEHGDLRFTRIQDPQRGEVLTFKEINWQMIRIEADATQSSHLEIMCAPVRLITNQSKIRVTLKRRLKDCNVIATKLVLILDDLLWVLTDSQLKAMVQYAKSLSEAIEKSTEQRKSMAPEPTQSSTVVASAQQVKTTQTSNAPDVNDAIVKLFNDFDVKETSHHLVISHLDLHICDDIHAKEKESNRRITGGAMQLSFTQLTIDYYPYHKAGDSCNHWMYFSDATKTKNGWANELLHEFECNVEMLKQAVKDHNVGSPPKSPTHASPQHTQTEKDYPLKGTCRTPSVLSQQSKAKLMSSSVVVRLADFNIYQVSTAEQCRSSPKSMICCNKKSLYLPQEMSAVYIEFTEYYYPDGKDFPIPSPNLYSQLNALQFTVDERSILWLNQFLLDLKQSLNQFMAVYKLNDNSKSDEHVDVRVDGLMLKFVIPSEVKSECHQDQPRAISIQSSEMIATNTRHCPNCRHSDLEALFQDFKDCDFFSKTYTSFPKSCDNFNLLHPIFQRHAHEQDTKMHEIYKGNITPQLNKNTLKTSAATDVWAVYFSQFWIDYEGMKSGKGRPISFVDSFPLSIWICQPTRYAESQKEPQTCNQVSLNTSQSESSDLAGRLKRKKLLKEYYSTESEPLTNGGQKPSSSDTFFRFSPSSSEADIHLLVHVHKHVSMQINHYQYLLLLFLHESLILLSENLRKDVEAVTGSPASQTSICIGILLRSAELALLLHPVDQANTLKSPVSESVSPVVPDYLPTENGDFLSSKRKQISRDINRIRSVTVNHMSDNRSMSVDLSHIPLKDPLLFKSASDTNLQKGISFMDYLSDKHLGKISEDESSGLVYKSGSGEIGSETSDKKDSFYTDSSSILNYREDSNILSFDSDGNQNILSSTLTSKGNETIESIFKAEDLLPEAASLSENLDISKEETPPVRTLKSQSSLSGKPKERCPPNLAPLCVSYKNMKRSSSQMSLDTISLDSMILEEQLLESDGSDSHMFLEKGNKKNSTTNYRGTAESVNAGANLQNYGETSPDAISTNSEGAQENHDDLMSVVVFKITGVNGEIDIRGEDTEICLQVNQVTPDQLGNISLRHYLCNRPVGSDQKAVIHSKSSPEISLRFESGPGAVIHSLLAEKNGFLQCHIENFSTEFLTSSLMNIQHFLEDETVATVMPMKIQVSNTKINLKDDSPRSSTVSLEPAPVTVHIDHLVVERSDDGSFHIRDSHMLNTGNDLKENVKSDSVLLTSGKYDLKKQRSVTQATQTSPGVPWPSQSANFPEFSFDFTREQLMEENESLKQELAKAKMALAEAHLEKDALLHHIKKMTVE
# Chain of UniProt P18887 (P18887 whole entry, looked up): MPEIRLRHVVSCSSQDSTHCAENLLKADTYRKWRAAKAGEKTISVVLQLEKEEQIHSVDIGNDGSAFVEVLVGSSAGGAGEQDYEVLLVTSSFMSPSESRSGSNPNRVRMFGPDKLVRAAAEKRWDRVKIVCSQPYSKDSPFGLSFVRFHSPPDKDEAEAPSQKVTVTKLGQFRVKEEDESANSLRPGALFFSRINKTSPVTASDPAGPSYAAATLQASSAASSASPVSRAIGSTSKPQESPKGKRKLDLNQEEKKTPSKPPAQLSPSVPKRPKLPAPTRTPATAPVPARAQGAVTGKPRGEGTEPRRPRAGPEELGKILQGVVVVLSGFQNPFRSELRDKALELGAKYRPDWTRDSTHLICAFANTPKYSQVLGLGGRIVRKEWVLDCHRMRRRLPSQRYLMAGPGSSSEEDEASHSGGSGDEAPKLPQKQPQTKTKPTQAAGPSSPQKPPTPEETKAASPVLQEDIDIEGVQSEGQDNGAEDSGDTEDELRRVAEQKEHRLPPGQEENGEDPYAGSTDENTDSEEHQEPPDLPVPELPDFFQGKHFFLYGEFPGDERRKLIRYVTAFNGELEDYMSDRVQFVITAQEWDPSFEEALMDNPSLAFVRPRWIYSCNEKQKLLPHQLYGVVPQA
# Chain of UniProt Q86XT9 (Q86XT9 whole entry, looked up): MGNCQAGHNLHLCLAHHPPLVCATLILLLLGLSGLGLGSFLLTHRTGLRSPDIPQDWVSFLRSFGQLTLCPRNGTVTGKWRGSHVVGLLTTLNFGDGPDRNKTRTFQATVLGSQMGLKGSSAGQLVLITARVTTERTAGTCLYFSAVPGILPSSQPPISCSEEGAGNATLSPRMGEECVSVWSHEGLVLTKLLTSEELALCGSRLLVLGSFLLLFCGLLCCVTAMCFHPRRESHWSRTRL
# Chain of UniProt Q5R3I4 (Q5R3I4 whole entry, looked up): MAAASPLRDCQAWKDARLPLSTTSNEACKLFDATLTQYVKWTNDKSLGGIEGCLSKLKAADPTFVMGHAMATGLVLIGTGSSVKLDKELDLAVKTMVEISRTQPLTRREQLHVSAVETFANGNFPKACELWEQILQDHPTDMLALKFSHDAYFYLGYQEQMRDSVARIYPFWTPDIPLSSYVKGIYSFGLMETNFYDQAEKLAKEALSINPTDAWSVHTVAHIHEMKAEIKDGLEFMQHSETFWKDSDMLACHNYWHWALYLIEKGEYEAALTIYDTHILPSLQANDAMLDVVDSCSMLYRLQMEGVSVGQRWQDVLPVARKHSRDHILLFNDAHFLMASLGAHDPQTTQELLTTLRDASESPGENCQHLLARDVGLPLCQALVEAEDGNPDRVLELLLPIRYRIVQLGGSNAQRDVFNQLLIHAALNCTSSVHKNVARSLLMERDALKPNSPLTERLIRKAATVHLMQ
# Chain of UniProt Q5U3C3 (Q5U3C3 whole entry, looked up): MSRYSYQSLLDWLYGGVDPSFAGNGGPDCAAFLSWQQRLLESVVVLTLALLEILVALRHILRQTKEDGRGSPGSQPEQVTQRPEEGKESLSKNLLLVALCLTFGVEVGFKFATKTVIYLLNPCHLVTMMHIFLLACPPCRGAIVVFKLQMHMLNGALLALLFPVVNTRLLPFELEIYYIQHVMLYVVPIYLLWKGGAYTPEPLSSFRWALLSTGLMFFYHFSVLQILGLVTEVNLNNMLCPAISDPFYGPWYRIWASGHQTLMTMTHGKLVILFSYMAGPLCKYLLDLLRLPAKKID
# Chain of UniProt P07951 (P07951 whole entry, looked up): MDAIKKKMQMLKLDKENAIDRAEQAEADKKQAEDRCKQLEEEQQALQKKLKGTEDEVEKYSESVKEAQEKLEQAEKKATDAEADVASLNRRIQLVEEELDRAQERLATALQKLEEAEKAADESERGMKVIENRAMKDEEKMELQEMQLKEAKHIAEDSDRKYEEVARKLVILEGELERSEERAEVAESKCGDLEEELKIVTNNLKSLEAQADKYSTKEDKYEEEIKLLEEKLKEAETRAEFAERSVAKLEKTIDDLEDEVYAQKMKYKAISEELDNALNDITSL
# Chain of UniProt Q9UEU0 (Q9UEU0 whole entry, looked up): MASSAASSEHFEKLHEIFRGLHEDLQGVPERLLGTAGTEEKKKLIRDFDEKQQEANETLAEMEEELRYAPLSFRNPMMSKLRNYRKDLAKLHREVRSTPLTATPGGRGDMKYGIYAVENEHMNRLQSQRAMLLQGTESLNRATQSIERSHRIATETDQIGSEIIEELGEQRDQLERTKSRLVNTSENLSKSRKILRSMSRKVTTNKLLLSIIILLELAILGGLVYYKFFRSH
# Chain of UniProt P98170 (P98170 whole entry, looked up): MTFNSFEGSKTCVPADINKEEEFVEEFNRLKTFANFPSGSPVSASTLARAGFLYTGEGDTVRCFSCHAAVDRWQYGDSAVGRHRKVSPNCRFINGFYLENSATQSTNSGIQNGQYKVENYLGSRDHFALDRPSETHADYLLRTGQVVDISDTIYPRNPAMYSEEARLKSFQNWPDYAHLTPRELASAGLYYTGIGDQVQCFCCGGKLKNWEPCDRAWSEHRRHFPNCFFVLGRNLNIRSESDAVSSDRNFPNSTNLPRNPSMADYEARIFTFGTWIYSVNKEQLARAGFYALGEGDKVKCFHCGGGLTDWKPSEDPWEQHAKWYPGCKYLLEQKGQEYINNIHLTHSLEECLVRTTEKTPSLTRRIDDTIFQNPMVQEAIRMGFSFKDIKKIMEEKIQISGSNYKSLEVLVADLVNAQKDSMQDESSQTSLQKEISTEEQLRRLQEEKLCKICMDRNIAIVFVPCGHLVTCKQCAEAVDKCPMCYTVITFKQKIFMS
# Chain of UniProt Q9UDW1 (Q9UDW1 whole entry, looked up): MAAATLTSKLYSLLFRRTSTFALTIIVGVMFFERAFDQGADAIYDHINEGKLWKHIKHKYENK
Target,log2 fold change (erlotinib),log2 fold change [1],log2 fold change [2],log2 fold change [3],log2 fold change [4],log2 fold change [5],log2 fold change [6],log2 fold change [7],log2 fold change [8],log2 fold change [9]
USP3 (UniProt Q9Y6I4),0.099,0.114,0.121,0.004,-0.062,0.014,0.057,-0.052,0.007,0.095
XRCC6 (UniProt P12956),0.025,0.103,0.093,0.011,0.065,0.031,-0.023,-0.036,-0.043,-0.025
VTI1B (UniProt Q9UEU0),0.011,-0.008,-0.023,-0.02,0,0.03,-0.055,-0.036,0.022,0.046
UBE4A isoform 2 (UniProt Q14139),0.012,0.148,0.083,-0.11,0.012,0.083,-0.039,-0.301,-0.018,-0.132
TTC38 (UniProt Q5R3I4),0.749 (active),0.032,0.082,0.072,0.021,-0.002,0.035,0.09,-0.06,0.025
WASHC5 (UniProt Q12768),0.019,0.084,-0.061,-0.004,0.088,-0.058,0.04,0.018,0.002,0.002
USO1 isoform 2 (UniProt O60763),-0.008,0.046,0.051,-0.028,-0.049,0.059,0.004,-0.028,0.033,-0.014
UBA52 (UniProt P62987),-0.113,-0.266,-0.659,0.093,-0.311,-0.024,-0.029,-0.082,0.165,-0.04
WRB (UniProt O00258),-0.02,0.012,0.032,0.019,-0.003,0.069,0.019,-0.042,0.027,-0.011
TRAPPC6B (UniProt Q86SZ2),0.026,0.07,0.315 (active),-0.016,0.011,-0.006,-0.016,-0.014,-0.048,0.018
TMEM177 (UniProt Q53S58),0.058,0.044,0.03,-0.025,0.062,-0.015,-0.034,0.01,0.028,0.132
VRK1 (UniProt Q99986),0.087,-0.055,0.119,-0.016,0.038,-0.024,-0.039,0.078,-0.044,-0.045
XPNPEP1 isoform 3 (UniProt Q9NQW7),-0.005,-0.069,0.067,0.022,0.076,-0.003,0.048,0.04,0,0.033
TSEN2 (UniProt Q8NCE0),0.08,-0.001,-0.016,0.029,0.041,0.098,0.023,0.023,-0.04,0.061
TRAPPC8 (UniProt Q9Y2L5),0.024,0.118,-0.012,0.027,0.094,-0.007,-0.068,-0.018,-0.011,-0.036
TNPO1 (UniProt Q92973),-0.032,0.08,0.038,0.011,-0.006,0.016,0.008,-0.027,-0.001,0
UCHL5 isoform 3 (UniProt Q9Y5K5),0.047,0.106,0.415,-0.124,-0.036,0.125,-0.11,0.102,0.207,-0.103
UBA6,0.011,0.099,0.06,0.038,0.014,-0.037,0.014,0.015,-0.024,-0.015
TRMT10A (UniProt Q8TBZ6),-0.01,0.044,0.004,0.031,0.037,0.02,-0.015,0.271 (active),0.038,-0.045
TSC2 (UniProt P49815),0.276,-0.047,-0.104,-0.297,-0.025,-0.135,0.06,0.063,-0.001,0.199

Target,log2 fold change (erlotinib),log2 fold change [1],log2 fold change [2],log2 fold change [3],log2 fold change [4],log2 fold change [5],log2 fold change [6],log2 fold change [7],log2 fold change [8],log2 fold change [9]
USP15 (UniProt Q9Y4E8),0.026,0.078,0.08,-0.015,0.027,0.031,0,0.012,-0.011,-0.031
TUBAL3 (UniProt A6NHL2),0.092,0.096,0.099,0.018,0.048,0.004,0.031,-0.034,-0.046,0.145
TPM2 (UniProt P07951),-0.05,0.009,0.417,0.021,-0.146,0.025,0.102,0.02,-0.069,0.101
TPP1 (UniProt O14773),0.013,0.009,0.059,-0.015,-0.007,0.024,0.034,-0.014,-0.012,-0.017
UQCR10 (UniProt Q9UDW1),-0.026,0.056,0.069,-0.023,0.034,0.014,0.046,-0.003,0.006,0
TRAM1 (UniProt Q15629),0.059,0.016,-0.028,-0.088,0.015,0.065,0.144,-0.151,0.105,0
TRIP10 isoform 2 (UniProt Q15642),-0.116,-0.002,0.112,0.094,-0.069,0.055,0.326,0.055,-0.089,0.014
UTP14A (UniProt Q9BVJ6),-0.142,-0.15,-0.301,0.06,-0.075,-0.005,-0.06,-0.045,0.006,-0.155
TUBA4A (UniProt P68366),0.016,0.048,0.048,-0.038,0.069,-0.04,-0.037,0.027,-0.015,0.075
WDR4 (UniProt P57081),0.058,0.106,0.131,-0.012,-0.046,0.223,0.061,0.011,0.031,0.053
UBC (UniProt P0CG48),-0.007,-0.021,-0.004,0.011,0.024,-0.044,-0.054,0.009,0.043,-0.041
XIAP (UniProt P98170),0.166,0.062,0.1,-0.002,0.075,-0.018,,-0.002,-0.024,0.065
TNNC2 (UniProt P02585),0.035,-0.007,-0.004,0.018,0.047,0.026,-0.058,-0.026,0.101,-0.449
UHRF1BP1L (UniProt A0JNW5),-0.024,0.017,0.016,0.027,0.042,0.01,-0.009,0.025,-0.007,0.061
TNFRSF8 (UniProt P28908),0.009,0.017,-0.015,0.006,-0.109,0.024,-0.062,-0.061,-0.046,0.05
TSG101 (UniProt Q99816),0.022,0.054,0.051,0.027,0.046,0.004,-0.032,0,0.003,-0.006
U2AF1 isoform 2 (UniProt Q01081),0.015,0.119,-0.02,-0.036,-0.038,0.015,0.036,-0.036,-0.071,-0.071
XRCC1 (UniProt P18887),0.036,-0.392,0.04,0.046,0.304,,-0.035,0.042,0.043,0.117
XPO1 (UniProt O14980),0.019,0.118,0.045,-0.06,0.061,0.041,0.051,-0.036,0.002,-0.027
UFM1 isoform 2 (UniProt P61960),-0.132,0.108,0.06,0.14,0.07,0.032,,-0.003,0.08,0.004

Target,log2 fold change (erlotinib),log2 fold change [1],log2 fold change [2],log2 fold change [3],log2 fold change [4],log2 fold change [5],log2 fold change [6],log2 fold change [7],log2 fold change [8],log2 fold change [9]
VPS35L (UniProt Q7Z3J2),0.011,-0.004,-0.072,0.025,0.044,0.059,0.014,0.012,-0.047,0.071
TMEM104 (UniProt Q8NE00),0.08,-0.026,0.037,0.026,0.039,,0.013,-0.015,,
VPS53 isoform 4 (UniProt Q5VIR6),0.06,0.094,0.003,-0.04,0.107,0.048,-0.083,0.022,-0.021,-0.004
USP9X (UniProt Q93008),0.012,0.06,-0.012,-0.029,0.026,0.008,0.013,-0.033,0.002,-0.002
TMEM106B (UniProt Q9NUM4),0.007,0.028,-0.047,0.031,0.051,-0.002,,0.003,-0.064,0.15
WASHC3 (UniProt Q9Y3C0),0.029,-0.015,0.053,0.007,0.12,0.036,0.017,-0.114,-0.041,0.059
WNK1 isoform 7 (UniProt Q9H4A3),0.043,0.014,0.012,-0.003,0.026,0.006,-0.046,0.021,-0.028,-0.02
TNFRSF10A (UniProt O00220),-0.01,-0.05,-0.023,-0.014,0.049,-0.012,-0.026,0.018,-0.039,-0.049
VAMP7 (UniProt P51809),-0.02,0.003,0.077,0.005,0.016,0.007,0.065,-0.001,0.001,0.03
UBE2J2 isoform 3 (UniProt Q8N2K1),-0.096,0.154,0.026,0.07,-0.057,0.126,,-0.039,-0.145,-0.015
TMEM219 (UniProt Q86XT9),-0.029,0.035,0.059,0.073,0.001,0.015,,0.006,0.042,0.016
TMEM189-UBE2V1 (UniProt I3L0A0),-0.014,0.025,0.015,0.019,0.055,-0.047,0.028,-0.009,0.02,0.058
TMEM164 (UniProt Q5U3C3),-0.103,0.178,0.041,0.002,0.129,0.078,,0.017,-0.042,0.021
WDR41 (UniProt Q9HAD4),0.039,0.038,0.128,0.026,-0.016,0.019,-0.005,-0.07,-0.012,0.073
WARS2 (UniProt Q9UGM6),0.069,-0.016,0.034,-0.094,0.033,0.006,-0.032,0.031,0.027,-0.027
XRCC5 (UniProt P13010),0.103,0.178,-0.012,-0.038,0.079,0.037,0.11,-0.039,-0.059,-0.139
WDR43 (UniProt Q15061),0.001,-0.003,0.008,-0.001,-0.028,0.015,-0.008,0.017,-0.013,0.042
WDR62 isoform 4 (UniProt O43379),0.046,0.015,-0.118,0.055,-0.016,0.046,-0.05,-0.041,0,0.014
VPS8 (UniProt Q8N3P4),0.005,0.036,0.017,-0.024,0.016,0.031,0.041,0.012,0.026,0.027
TTI1 (UniProt O43156),-0.078,0.115,-0.015,-0.045,0.057,0.028,0.029,0.008,0.019,0.028
